Values without a mark were called inactive.
Tested on: Vero E6 infected with SARS-CoV-2
Assay: inhibition of SARS-CoV-2 cytopathic effect; higher = more antiviral protection, active = above 15
Settings: 48 h

Row | SMILES | inhibition of SARS-CoV-2 cytopathic effect (1 nM) [%] | inhibition of SARS-CoV-2 cytopathic effect (8.33 nM) [%] | inhibition of SARS-CoV-2 cytopathic effect (100 nM) | inhibition of SARS-CoV-2 cytopathic effect (833.33 nM) | inhibition of SARS-CoV-2 cytopathic effect (10000 nM)
1 | NC(=O)C1=CN([C@@H]2O[C@H](COP(=O)(O)OP(=O)(O)OC[C@H]3O[C@@H](n4cnc5c(N)ncnc54)[C@H](OP(=O)(O)O)[C@@H]3O)[C@@H](O)[C@H]2O)C=CC1 | 0.75 | 3.17 | 2.16% | 0.8% | -1.27%
2 | C1=C2CCCN[C@H]2[C@@H]2C[C@H]1[C@H]1CCCCN1C2 [aloperine] | -0.36 | 2.25 | -0.38% | 0.5% | -1.11%
3 | O[C@@H](CN1CCC(Cc2ccc(F)cc2)CC1)c1ccc(Cl)cc1 (racemic) [eliprodil] | 0.81 | 0.95 | 0.19% | 2.59% | -0.42%
4 | CC(=O)SCCC(=O)N1[C@H](C)CCC[C@@H]1C(=O)O [methiopril] | -1.78 | -1.6 | 3.1% | 0.4% | 1.04%
5 | COC(=O)c1ccccc1O [methyl-salicylate] | 0.7 | 2.86 | 2.42% | -0.42% | -3.74%
6 | CN1C(=O)C(Cc2c[nH]c3ccccc23)NC1=S (stereo not given) [necrostatin-1] | 1.27 | -1.34 | 2.85% | 1.03% | 1.43%
7 | CN(C)CCc1c[nH]c2ccc(C[C@H]3COC(=O)N3)cc12 [zolmitriptan] | -2.55 | 2.01 | -1.58% | -2.13% | -2.93%
8 | COC(=O)C1=C(C)NC(C)=C(C(=O)OC2CCCN(Cc3ccccc3)C2)C1c1cccc([N+](=O)[O-])c1 (stereo not given) [benidipine] | -0.65 | -0.51 | -1.47% | -0.97% | -3.67%
9 | O=C(O)c1ccccc1Nc1cccc(C(F)(F)F)c1 [flufenamic-acid] | -1.93 | 0.57 | -0.92% | 0.82% | 0.1%
10 | O=C(O)C[C@H]1CC[C@H](c2ccc(NC(=O)c3nnc(Nc4ccc(F)c(F)c4)o3)cc2)CC1 | -0.14 | -0.74 | 0.13% | -2.59% | -0.04%
11 | Cn1c([N+](=O)[O-])cnc1COC(N)=O [ronidazole] | 2.87 | 0.97 | 1.04% | 2.17% | 2.12%
12 | O=C(NNC(=O)c1ccc(CNS(=O)(=O)c2ccc(F)c(Cl)c2)cc1)c1ccccc1 | -1.42 | -1.3 | 3.13% | 0.57% | -0.76%
13 | CC(C(=O)O)c1ccc2c(c1)CC(=O)c1ccccc1S2 (stereo not given) [zaltoprofen] | 1.83 | 2.8 | 3.97% | 0.28% | 1.17%
14 | CC1=C(/C=C/C(C)=C/C=C/C(C)=C/C(=O)O)C(C)(C)CCC1 [tretinoin] | 1 | -1.08 | -0.09% | 2.67% | 7.6%
15 | CC(C)C[C@H](NC(=O)CNC(=O)c1cc(Cl)ccc1Cl)B1OC(=O)C(CC(=O)O)(CC(=O)O)O1 [ixazomib-citrate] | 2.06 | 1.34 | 22.3% (active) | 29% (active) | 20.8% (active)
16 | C=CCc1cccc(/C=N/NC(=O)CN2CCN(Cc3ccccc3)CC2)c1O | 0.07 | 0.95 | 4.72% | 0.65% | -2.23%
17 | O=C1NC(O)CCN1[C@@H]1O[C@H](CO)[C@@H](O)[C@H]1O (stereo not given in full) [tetrahydrouridine] | 2.54 | 1.19 | 0.47% | -0.67% | -0.83%
18 | CNCC[C@H](Oc1cccc2ccccc12)c1cccs1 [duloxetine] | -2.53 | -0.71 | 0.92% | -2.04% | -6.87%

Reference: the supplement of paper PMC13380429
